nsP2pro primary = blocks chikungunya virus nsP2 protease peptide cleavage; FRET peptide cleavage, nsP2pro, fluorescence 1 h; Potency, µM (series often up to 24.9 µM), hits mostly inhibitors; 31,000 compounds, 1.1% hits; AID 1964107; further: nearly all actives have a fitted effect of over 60% in size
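Purified recombinant nsP2pro (150 nM final) in 10 mM Tris-HCl pH 8.0 with 0.01% Tween 20 was preincubated 15 min at room temperature with compound (7 concentrations, up to 25 uM). FRET peptide 2 substrate (2.5 uM final) was then added; fluorescence was read after 1 h.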
nsP2 cell sec = secondary cell-based test for CHIKV nsP2 protease inhibitors. 450 compounds, 10% hits. cell-based CHIKV nsP2 protease reporter assay. Potency, µM (top dose mostly 51.1 µM), actives largely listed as inhibitors. shares compounds with nsP2pro primary; further: nearly all actives have a fitted effect of over 70% in size
CHIKV NSP2 FL = full-length CHIKV NSP2 protease inhibition, selectivity. shares compounds with nsP2pro primary. Full-length CHIKV NSP2 protease enzymatic counterscreen. Potency, µM (doses to about 50.7 µM), usual class: inhibitors. 410 compounds, 39% hits; further: nearly all actives have a fitted effect of over 65% in size
Furin counter = human furin inhibition, counterscreen for nsP2pro inhibitors | shares compounds with nsP2pro primary | 410 compounds, 6% hits | Recombinant human furin enzymatic counterscreen, fluorogenic substrate | Potency, µM (highest dose often 50.6 µM), usual class: inhibitors | AID 1964102
NS23 peptide cs = selectivity test for CHIKV nsP2 protease inhibitors: endogenous NS2/3 peptide; shares compounds with nsP2pro primary; Purified CHIKV nsP2 protease, endogenous NS2/3 peptide cleavage; Potency, µM (doses to about 51 µM), actives largely listed as inhibitors; 410 compounds, 34% hits; AID 1964103; further: nearly all actives have a fitted effect of over 55% in size
Papain cs = selectivity counter-screen for CHIKV nsP2 protease inhibitors: papain. shares compounds with nsP2pro primary. purified papain protease activity, enzymatic inhibition. Potency, µM (titrated, usually from 51 µM), hits mostly inhibitors. 410 compounds, 5% hits. AID 1964104
nsP2pro confirm = CHIKV nsP2 protease inhibition, confirmatory qHTS | shares compounds with nsP2pro primary | CHIKV nsP2 protease enzymatic activity, qHTS | Potency, µM (top dose mostly 25.5 µM), actives largely listed as inhibitors | 410 compounds, 43% hits | AID 1964105; further: nearly all actives have a fitted effect of over 75% in size
HCV NS3 4A cs = selectivity counter-screen for CHIKV nsP2 protease inhibitors: HCV NS3/4A. shares compounds with nsP2pro primary. HCV NS3/4A protease biochemical counterscreen. Potency, µM (series often up to 50.9 µM), most hits filed as inhibitors. 410 compounds, 20% hits; further: nearly all actives have a fitted effect of over 55% in size
Each line names hits and unclear results; the compound was inactive in the other large screens (follow-up assays come after a bar, where shown). The entries come from a sample that favours hits as a whole. The call rests on the fitted dose curve.

O=C(Cc1ccccc1)Nc1sc2c(c1C(=O)Nc1ccccc1)CCCCC2	none
Cc1cc(C)nc(NC(=S)N2CCN(c3cccc(OC(F)(F)F)c3)CC2)c1	none
Cc1ccccc1Cn1c(C(=O)O)c(CNCc2cccc(F)c2)c2ccccc21	none
CN(C)[S+](=O)([O-])c1ccc(-c2cncc(NC(=O)c3cccs3)c2)cc1	none
CNC1CCN(C(Cc2cccc(-c3ccncc3)c2)C(=O)c2sc3c(F)ccc(F)c3c2Cl)CC1 (stereo not drawn)	none (no result: nsP2pro primary) | nsP2 cell sec inconclusive | CHIKV NSP2 FL inconclusive | Furin counter inactive | NS23 peptide cs inactive | Papain cs inactive | nsP2pro confirm inactive | HCV NS3 4A cs inactive
Cc1c(Cl)c(C)[n+]([O-])c(Cl)c1-c1noc(-c2cc(O)c(O)c([N+](=O)[O-])c2)n1	none
CCOC(=O)/C=C/c1ccc(O)c(OC)c1	none
C[n+]1cc(NC(=O)c2cccc(C(=O)Nc3cc4ccccc4[n+](C)c3)n2)cc2ccccc21	none
Cc1cccc(C(=O)Nc2ccc3oc(-c4cccc5c(Br)cccc45)nc3c2)c1	none
COc1cccc(C(=O)Nc2ccc3nc(N4CCC(C)CC4)cc(C)c3c2)c1	none
Cc1cccc(NC(=O)CSc2nc3ccccc3nc2N2CCC(C)CC2)c1	none
C=C(CCO[C@@H]1O[C@H](CO)[C@@H](O)[C@H](O)[C@H]1O)C(=O)O	nsP2pro primary inconclusive | nsP2 cell sec inactive | CHIKV NSP2 FL inactive | Furin counter inactive | NS23 peptide cs inactive | Papain cs inactive | nsP2pro confirm inactive | HCV NS3 4A cs inactive
CC(C)CN[C@H]1CO[C@H]2[C@@H]1OC[C@@H]2Nc1nccc(-c2cccs2)n1	none
CCN1CCC(N2CCCC(N3CCN(c4cccc(Cl)c4)CC3)C2)CC1 (stereo not drawn)	none
Cc1ccc(CS(=O)(=O)c2ncc(Cl)c(C(=O)Nc3nc4ccc(F)cc4s3)n2)cc1	none
C=C1C(=O)OC2/C=C(/C)C3=CC(=O)C(C)(CC(OC(=O)/C(C)=C/COC(C)=O)C12)O3 (stereo not drawn)	none
COc1ccc(C2CC(=O)c3c([nH]c(C(=O)OCc4ccccc4)c3C)C2)cc1OC (stereo not drawn)	none
C1Cc2[nH]nc(-c3nn[nH]n3)c2C1	nsP2pro primary 8.8µM | nsP2 cell sec inactive | CHIKV NSP2 FL 9.2µM | Furin counter inconclusive | NS23 peptide cs inconclusive | Papain cs inactive | nsP2pro confirm 6.3µM | HCV NS3 4A cs inactive
N=c1c2c(ncn1-c1ccccc1)Oc1ccc3ccccc3c1C2c1ccc2c(c1)CCO2 (stereo not drawn)	none
Cc1cc(S(=O)(=O)Nc2cnccc2C(=O)Nc2nc(-c3ccccc3)cs2)c(C)o1	none
C[C@]12CCC3=C4CCC(=O)C=C4CC[C@H]3[C@@H]1CC[C@@]2(O)CC#N	none
COC(=O)N1CCCN(c2nccc(Nc3ccc(C)cc3)n2)C1	none
N#Cc1ccc(-c2ccc(CNc3ccc(N4CCC(C(F)(F)F)CC4)cc3)o2)cc1	nsP2pro primary 2.82µM | nsP2 cell sec inactive | CHIKV NSP2 FL inconclusive | Furin counter inactive | NS23 peptide cs inactive | Papain cs inactive | nsP2pro confirm inconclusive | HCV NS3 4A cs inconclusive
OC[C@H]1O[C@@H](OCCc2ccc(O)cc2)[C@H](O)[C@@H](O)[C@@H]1O	none
Cc1cc(O)c2c(c1)C(=O)c1cccc(O)c1C2=O	nsP2pro primary inconclusive | nsP2 cell sec inactive | CHIKV NSP2 FL inconclusive | Furin counter inactive | NS23 peptide cs inactive | Papain cs inactive | nsP2pro confirm inconclusive | HCV NS3 4A cs inactive
CC(C)c1cc(C(=O)NCc2cccnc2Oc2cccc(C(F)(F)F)c2)n[nH]1	none
O=C(NCCN1CCCC1)c1c(OCC2CC2)cc(=O)n2c1CCOCC2	none
COc1ccc2nc(-c3cccc(C)c3)sc2c1	none
CCOC(=O)c1noc2ncn(Cc3cccc(C#N)c3)c(=O)c12	none
Cc1oc(=O)oc1COC(=O)N1CC[C@@H](N2CC/C(=C\C3=C(C(=O)O)N4C(=O)[C@@H](NC(=O)/C(=N/O)c5nsc(N)n5)[C@H]4SC3)C2=O)C1	none
Cc1ccnc(NC(=S)N2CC3CN(c4ccc(Cl)cc4C(F)(F)F)CC3C2)c1 (stereo not drawn)	none
CC(C)(C)OC(=O)N1CCN(c2ccc(NCc3ccc(-c4cc(C(F)(F)F)cc(C(F)(F)F)c4)o3)cc2)CC1	none
CCn1nc(C)c(-c2cc(C(=O)N3CCCCCCNC(=O)CC3)no2)c1C	none
Cc1noc(C)c1[S+](=O)([O-])N1CCn2c(nn(-c3ccc(C(F)(F)F)cc3)c2=O)C1	none
CC(C)C(=O)NCC1(N(C)C)CCCCC1	none
COc1ccc2nc(-c3ccc(Cl)cc3)sc2c1	none
C=C(CO)C(=O)O[C@H]1C[C@@]23O[C@@H]2CC/C(=C/[C@H]2OC(=O)C(=C)[C@H]12)CO[C@H]3O	nsP2pro primary inconclusive | nsP2 cell sec inactive | CHIKV NSP2 FL inconclusive | Furin counter inactive | NS23 peptide cs inconclusive | Papain cs inactive | nsP2pro confirm inactive | HCV NS3 4A cs inconclusive
O=C(Nc1nc(-c2ccccc2)cs1)c1ccncc1NS(=O)(=O)c1cccc(Cl)c1	none
Cc1c(C(=O)OCC2CCCC2)[nH]c2c1C(=O)CC(c1ccco1)C2 (stereo not drawn)	nsP2pro primary 4µM | nsP2 cell sec inconclusive | CHIKV NSP2 FL inactive | Furin counter inactive | NS23 peptide cs inactive | Papain cs inactive | nsP2pro confirm inactive | HCV NS3 4A cs inactive
O=S(=O)(Nc1nc(CN2CCOCC2)nc2sc3c(c12)CCCC3)c1ccc2ccccc2c1	none
O=C(NC1CCN(Cc2cccc(-c3cccs3)c2)CC1)c1cccc(Cl)c1	none
c1ccc(C(OC2CCN(CCCc3nn[nH]n3)CC2)c2ccccc2)cc1	none
CN(CCCCCCN(C)C(=O)Oc1ccc[n+](C)c1)C(=O)Oc1ccc[n+](C)c1	none
O=C(O)c1cc(O)c2c(c1)C(=O)c1cccc(O)c1C2=O	nsP2pro primary inconclusive | nsP2 cell sec inactive | CHIKV NSP2 FL inactive | Furin counter inactive | NS23 peptide cs inactive | Papain cs inconclusive | nsP2pro confirm inactive | HCV NS3 4A cs inactive
O=C(Cc1ccccc1)Nc1sc2c(c1C(=O)Nc1ccc(Cl)cc1)CCCC2	nsP2pro primary inconclusive | nsP2 cell sec inconclusive | CHIKV NSP2 FL inactive | Furin counter inactive | NS23 peptide cs 6.5µM | Papain cs inactive | nsP2pro confirm 4µM | HCV NS3 4A cs inactive
Cc1ccc(/C=C2\CNC/C(=C\c3ccc(C)cc3)C2=O)cc1	none
Cc1cc(CN(C)C(=O)c2cc(COc3ccc4c(c3)OCO4)[nH]n2)on1	none
CC(=O)C1=C(O)[C@@H]2[C@H]3c4c[nH]c5cccc(c45)C[C@H]3C(C)(C)N2C1=O	none
CC(C)(C)NC(=O)N[C@H](C(=O)N1C[C@H]2[C@@H]([C@H]1C(=O)NC(CC1CCC1)C(=O)C(N)=O)C2(C)C)C(C)(C)C (stereo partly drawn)	none

Screens from PubChem.
